Counter-ions that a name gives are not always drawn. Values without a mark were called inactive.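 How the source made its calls: active = HIS4 sensitivity z-score above 5 vs DMSO controls; inactive = score 5 or below.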
system: S. cerevisiae NKY1551 his4x/his4B, sporulating; assay: HIS4 meiotic recombination assay sensitivity score (z-score vs DMSO controls); higher = stronger inhibition of sporulation/recombination, active = hit call of the paper
Experimental: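 NIH Clinical Collection compounds were added 1:100 from stock (about 100 µM final) to S. cerevisiae. Growth: average doubling time (AvgG) over 24 h of BY4741 (wild-type) or AD1-9 (drug-efflux-pump deficient) in rich media. HIS4: the his4x/his4B heteroallelic recombination reporter strain (SK1) was sporulated 5 h with compound at 30°C, then colony density was read on -his plates after 48 h. Sensitivity score = (compound − mean of 8 DMSO controls)/SD of DMSO controls. Hit cutoffs are >2 for growth and >5 for sporulation.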

Compound	HIS4 meiotic recombination assay sensitivity score
CC(C)c1ccc2c(c1)c(SC(C)(C)C)c(CC(C)(C)C(=O)O)n2Cc1ccc(Cl)cc1 [Tocris-1311] (stock concentration (mM, diluted 1:100): 10)	-0.42
C#C[C@]1(O)CC[C@H]2[C@@H]3CCc4cc(OC)ccc4[C@H]3CC[C@@]21C [Mestranol] (stock concentration (mM, diluted 1:100): 10)	-0.79
CN1CCC(=C2c3ccccc3CCc3sccc32)CC1 [Pizotyline] (stock concentration (mM, diluted 1:100): 10)	9.23 (active)
CN(CCCN1c2ccccc2CCc2ccccc21)CC(=O)c1ccc(Cl)cc1 [Lofepramine] (stock concentration (mM, diluted 1:100): 10)	3.17
CN[C@H]1CC[C@@H](c2ccc(Cl)c(Cl)c2)c2ccccc21 [Sertraline] (stock concentration (mM, diluted 1:100): 9)	-0.61
COc1cc(C)c(Cc2cnc(N)nc2N)cc1OC [Ormetoprim] (stock concentration (mM, diluted 1:100): 10)	-0.05
CCN1CC(CCN2CCOCC2)C(c2ccccc2)(c2ccccc2)C1=O (stereo not given) [Doxapram hydrochloride] (stock concentration (mM, diluted 1:100): 10.4)	1.8
CC(=O)NC[C@H]1CN(c2ccc(N3CCOCC3)c(F)c2)C(=O)O1 [Linezolide] (stock concentration (mM, diluted 1:100): 10)	-0.83
Cc1ccnc2c1NC(=O)c1cccnc1N2C1CC1 [Viramune] (stock concentration (mM, diluted 1:100): 10)	0.21
CCOC(=O)c1ccc(OC(=O)CCCCCNC(=N)N)cc1 [Gabexate mesylate] (stock concentration (mM, diluted 1:100): 7.7)	2.41
OCc1cc(C(O)CNCCCCCCOCCCCc2ccccc2)ccc1O (stereo not given) [Salmeterol] (stock concentration (mM, diluted 1:100): 10)	0.79
COc1cc(C(=O)NC2CCCNC2)cc(OC)c1OC (stereo not given) [Troxipide] (stock concentration (mM, diluted 1:100): 10.1)	-0.27
CCCN[C@H]1CCc2nc(N)sc2C1 [Pramipexole hydrochloride] (stock concentration (mM, diluted 1:100): 7.1)	-0.03
CC(Cc1ccccc1)(NC(=O)CN)c1ccccc1 (stereo not given) [Remacemide] (stock concentration (mM, diluted 1:100): 10)	-1.04
COc1ccc(/C=C/C(=O)Nc2ccccc2C(=O)O)cc1OC [Tranilast] (stock concentration (mM, diluted 1:100): 10)	0.1
C[C@H](N[C@@H](CCc1ccccc1)C(=O)O)C(=O)N1CCC[C@H]1C(=O)O [Enalaprilat] (stock concentration (mM, diluted 1:100): 10)	-0.11
CC(=O)CCCCn1c(=O)c2c(ncn2C)n(C)c1=O [Pentoxifylline] (stock concentration (mM, diluted 1:100): 10)	-0.42
COc1ccccc1N1CCN(CC(O)COc2cccc3ccccc23)CC1 (stereo not given) [Naftopidil] (stock concentration (mM, diluted 1:100): 10)	5.23 (active)
COc1nc(C)nc(Cl)c1NC1=NCCN1 [Moxonidine hydrochloride] (stock concentration (mM, diluted 1:100): 9.2)	-0.58
c1cnc(N2CCN(Cc3ccc4c(c3)OCO4)CC2)nc1 [Piribedil] (stock concentration (mM, diluted 1:100): 9.7)	-0.82

Compound	HIS4 meiotic recombination assay sensitivity score
NC[C@H]1CC[C@H](C(=O)Oc2ccc(CCC(=O)O)cc2)CC1 [Cetraxate hydrochloride] (stock concentration (mM, diluted 1:100): 9)	-0.39
CC(C)[C@H](N)C(=O)OCCOCn1cnc2c(=O)nc(N)[nH]c21 [Valaciclovir hydrochloride] (stock concentration (mM, diluted 1:100): 9)	0.04
Cc1nccn1CC1CCc2c(c3ccccc3n2C)C1=O (stereo not given) [Ondansetron hcl] (stock concentration (mM, diluted 1:100): 8.9)	-0.73
COc1ccnc(C[S+]([O-])c2nc3cc(OC(F)F)ccc3[nH]2)c1OC (stereo not given) [Pantoprazole sodium] (stock concentration (mM, diluted 1:100): 10)	0.54
CC(=O)[C@H]1CC[C@H]2[C@@H]3CCC4=CC(=O)CC[C@]4(C)[C@H]3CC[C@]12C [Progesterone] (stock concentration (mM, diluted 1:100): 10)	6.09 (active)
COc1ccccc1OCCNCC(O)COc1cccc2[nH]c3ccccc3c12 (stereo not given) [Carvedilol] (stock concentration (mM, diluted 1:100): 10)	0.66
CCOC(=O)c1ncn2c1CN(C)C(=O)c1cc(F)ccc1-2 [Flumazenil] (stock concentration (mM, diluted 1:100): 10)	-0.81
CC(=O)CCCCn1cnc2c1c(=O)n(C)c(=O)n2C [Lomifylline] (stock concentration (mM, diluted 1:100): 10)	-1.26
O=C(O[C@@H]1C[C@@H]2C[C@H]3C[C@H](C1)N2CC3=O)c1c[nH]c2ccccc12 [Dolasetron mesylate] (stock concentration (mM, diluted 1:100): 10.4)	-3.34
CCCc1nc2c(C)cc(-c3nc4ccccc4n3C)cc2n1Cc1ccc(-c2ccccc2C(=O)O)cc1 [Telmisartan] (stock concentration (mM, diluted 1:100): 10)	-1.16
C[C@@H](c1ncncc1F)[C@](O)(Cn1cncn1)c1ccc(F)cc1F [Voriconazole] (stock concentration (mM, diluted 1:100): 9.9)	0.14
Cc1sc(N)c(C(=O)c2cccc(C(F)(F)F)c2)c1C (stock concentration (mM, diluted 1:100): 10)	1.22
CN(C)CCC(c1ccc(Cl)cc1)c1ccccn1 (stereo not given) [Chlorpheniramine] (stock concentration (mM, diluted 1:100): 10)	5.73 (active)
C[C@@H]1C[C@H]2[C@@H]3C[C@H](F)C4=CC(=O)C(Cl)=C[C@]4(C)[C@@]3(F)[C@@H](O)C[C@]2(C)[C@@]1(O)C(=O)CO [Halometasone monohydrate] (stock concentration (mM, diluted 1:100): 10)	-1.12
COC(=O)Nc1nc2cc(C(=O)c3ccc(F)cc3)ccc2[nH]1 [Flubendazole] (stock concentration (mM, diluted 1:100): 10)	-2.01
CC(N/C(=N\C#N)Nc1ccncc1)C(C)(C)C (stereo not given) [Pinacidil monohydrate] (stock concentration (mM, diluted 1:100): 10)	-1.38
N[C@@H]1CONC1=O [D-Cycloserine] (stock concentration (mM, diluted 1:100): 10)	-5.18
Nc1ccn([C@@H]2O[C@H](CO)[C@@H](O)[C@@H]2O)c(=O)n1 [Cytarabine] (stock concentration (mM, diluted 1:100): 10)	-0.49
COCCOC(=O)C1=C(C)NC(C)=C(C(=O)OC(C)C)C1c1cccc([N+](=O)[O-])c1 (stereo not given) [Nimodipine] (stock concentration (mM, diluted 1:100): 10)	4.27
CC(=O)Oc1ccccc1C(=O)Nc1ncc([N+](=O)[O-])s1 [Nitazoxanide] (stock concentration (mM, diluted 1:100): 10)	6.54 (active)

Reference: the supplement of paper PMC3414501
